In PubChem BioAssay one finds composite z-score and z-score data, which are given here for five compounds.

The source made the active and inactive calls.

Assay [1] is described as follows: small molecules captured by biotinylated probe aFSTL3 – biochemical, small-molecule microarray, fluorescence 635/667, stem cell growth factor project, primary screen (AID 1064).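 Also: measures binding of the biotinylated anti-FSTL3 antibody to printed compounds.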 The conditions noted are these: higher = more signal.
The nature of assay [2]: binders from COS7 lysate, DM2A8 probe, primary screen, torsin A project, cell lysate, small-molecule microarray, fluorescence 635/667 (AID 1065). Conditions: higher = more signal, COS7 lysate expressing mutant human TOR1A.
A short description of assay [3]: small molecules captured by biotinylated probe aFGF2 – biochemical, small-molecule microarray, fluorescence 635/667, stem cell growth factor project, primary screen (AID 1067).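 Also: measures binding of biotinylated aFGF2 protein to printed compounds on slides; z-score merges feature fluorescence and signal-to-noise across triplicate slides.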 The conditions noted are these: higher = more signal.
A short description of assay [4]: small molecules captured by biotinylated probe aFGF10 – biochemical, small-molecule microarray, fluorescence 635/667, stem cell growth factor project, primary screen (AID 1071).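 Also: score merges 667 nm spot intensity and signal to noise from triplicate slides.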 Conditions: higher = more signal.
Assay [5] addresses Neurogenic locus notch homolog protein 2 (Homo sapiens) (UniProt Q04721). Briefly: small molecules binding Notch2 protein – biochemical, small-molecule microarray, 635 nm fluorescence, stem cell growth factors, primary screen (AID 1073). Conditions: higher = more signal.
The target in assay [6] is Pro-neuregulin-1, membrane-bound isoform (Homo sapiens) (UniProt Q02297). The assay can be described thus: small molecules binding neuregulin-1 protein – biochemical, small-molecule microarray, fluorescence 635/667, psychiatric disease protein project, primary screen (AID 1075).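 Also: score combines 667 nm spot fluorescence with signal to noise.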 The conditions noted are these: NRG1 binding, 635 nm fluorescence, higher = more signal.
Sequence of Pro-neuregulin-1, membrane-bound isoform (Homo sapiens) (Q02297 whole entry, looked up, the tested form may be a part, canonical isoform): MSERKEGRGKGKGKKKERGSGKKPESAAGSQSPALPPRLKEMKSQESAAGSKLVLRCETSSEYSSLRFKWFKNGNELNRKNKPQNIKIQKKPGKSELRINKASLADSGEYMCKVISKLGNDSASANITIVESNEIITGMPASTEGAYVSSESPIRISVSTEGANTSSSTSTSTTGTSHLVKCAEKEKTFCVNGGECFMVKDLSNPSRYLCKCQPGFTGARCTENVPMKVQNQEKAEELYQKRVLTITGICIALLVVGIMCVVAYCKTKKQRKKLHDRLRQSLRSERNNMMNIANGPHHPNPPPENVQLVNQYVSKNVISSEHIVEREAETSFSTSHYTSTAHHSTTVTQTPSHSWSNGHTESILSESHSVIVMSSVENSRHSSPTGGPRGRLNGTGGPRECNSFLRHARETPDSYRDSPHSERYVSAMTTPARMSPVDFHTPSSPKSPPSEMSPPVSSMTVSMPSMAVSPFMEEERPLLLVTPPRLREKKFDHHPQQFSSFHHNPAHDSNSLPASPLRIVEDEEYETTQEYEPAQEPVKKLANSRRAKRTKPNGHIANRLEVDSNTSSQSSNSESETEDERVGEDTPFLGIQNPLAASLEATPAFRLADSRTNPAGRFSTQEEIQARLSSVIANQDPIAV
The test system of assay [7] is Neuregulin-1 EGF-like domain. Briefly: small molecules binding NRG1 EGF domain – biochemical, small-molecule microarray, 635 nm fluorescence, primary screen (AID 1081).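 Also: binding of the protein to compounds printed on small-molecule microarray slides.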 Conditions: higher = more signal.
A short description of assay [8]: FRG1 expression reporter modulators in myotubes – cell-based, C2C12 myotubes, firefly/Renilla luciferase, luminescence, FRG1 inhibition for FSHD, primary screen (AID 1084). The conditions noted are these: FRG1 promoter luciferase, higher = more signal, called active from +8 up or from −8 down.
A short description of assay [9]: small molecules captured by biotinylated probe aFST – biochemical, small-molecule microarray, fluorescence 635/667, stem cell growth factor project, primary screen (AID 1086).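 Also: score merges 667 nm fluorescence with signal-to-noise of each printed compound spot.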 Conditions: higher = more signal.
Assay [10] is described as follows: binders of probe aHhip on microarray, primary screen, stem cell growth factor project, biochemical, small-molecule microarray, fluorescence 635/667 (AID 1087).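 Also: score merges spot fluorescence at 667nm with spot signal to noise ratio.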 The conditions noted are these: higher = more signal.
Assay [11] has as its system PRMT1 (protein arginine N-methyltransferase 1). The assay can be described thus: small molecules binding arginine methyltransferase PRMT1 – biochemical, small-molecule microarray, 635 nm fluorescence, primary screen (AID 1088).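 Also: binding of Prmt1 protein to compounds spotted on small-molecule microarray slides.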 The conditions noted are these: higher = more signal.
Assay [12] can be described thus: growth effects on S. cerevisiae YJM789 – YJM789 clinical isolate, OD600, 24 h, basal, primary screen (AID 1089).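 Also: growth of clinical yeast isolate S. cerevisiae YJM 789 seeded 1000 cells per well; test concentration not given here.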 The conditions noted are these: higher = more signal, called active from +8 up or from −8 down.
The nature of assay [13]: S. pombe growth modifiers, basal conditions – strain 972, OD600, 24 h, no modulator, primary screen (AID 1090).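 Also: basal condition with compound alone and no growth modifier present; test concentration not given here.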 The conditions noted are these: S. pombe 972 growth, higher = more signal, called active from +8 up or from −8 down.
A short description of assay [14]: budding yeast growth modifiers under rapamycin – strain BY4716, OD600, 96 h, primary screen (AID 1091). Also: test concentration not given here. The conditions noted are these: S. cerevisiae BY4716 + rapamycin, higher = more signal, called active from +8 up or from −8 down.
The target in assay [15] is Torsin-1A-interacting protein 2 (Homo sapiens) (UniProt Q8NFQ8). Briefly: small molecules binding lysate-expressed LULL1 – cell lysate, human LULL1 lysate, 635/667 nm fluorescence, primary screen (AID 1092).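 Also: probe is lysate of COS7 cells overexpressing human LULL1; score merges per-feature 667 nm fluorescence with signal-to-noise.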 The conditions noted are these: small-molecule microarray, hLULL1 lysate binding, 635 nm fluorescence; higher = more signal.
Sequence of Torsin-1A-interacting protein 2 (Homo sapiens) (Q8NFQ8 whole entry, looked up): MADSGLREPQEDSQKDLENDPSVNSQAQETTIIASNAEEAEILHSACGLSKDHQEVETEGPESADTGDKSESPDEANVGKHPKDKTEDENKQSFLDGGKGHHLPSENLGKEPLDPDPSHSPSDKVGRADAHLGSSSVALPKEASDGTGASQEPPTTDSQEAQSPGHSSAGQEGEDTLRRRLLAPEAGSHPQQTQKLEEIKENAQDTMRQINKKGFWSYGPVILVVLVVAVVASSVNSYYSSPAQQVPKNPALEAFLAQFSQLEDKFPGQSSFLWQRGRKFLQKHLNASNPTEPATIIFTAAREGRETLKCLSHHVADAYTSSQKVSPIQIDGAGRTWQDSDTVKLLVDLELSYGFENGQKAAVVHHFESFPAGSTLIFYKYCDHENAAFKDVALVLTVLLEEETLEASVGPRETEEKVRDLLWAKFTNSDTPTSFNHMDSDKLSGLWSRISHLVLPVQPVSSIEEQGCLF
Assay [16] can be described thus: optical density change of DRC41 E. coli – strain DRC41, OD650, 24 h, E. coli filamentation project, primary screen (AID 1093).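 Also: MC1000 strain lacking acrAB efflux and sulA so SOS filamentation is blocked; test concentration not given here.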 Conditions: E. coli DRC41 growth, higher = more signal, called active from +8 up or from −8 down.
Assay [17] in a line: probe aLefty2 binding to arrayed compounds – biochemical, biotinylated probe, 635/667 nm fluorescence, primary screen (AID 1094).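 Also: score merges spot fluorescence near 667 nm with spot signal-to-noise ratio.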 Conditions: small-molecule microarray, higher = more signal.
Assay [18] concerns Noggin (protein binding on small-molecule microarray). The assay can be described thus: small molecules binding Noggin protein – biochemical, 635/667 nm fluorescence, primary screen (AID 1095).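 Also: score merges 667 nm feature fluorescence with signal to noise over triplicate slides.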 Conditions: 635 nm fluorescence, higher = more signal.
In assay [19] the target is Neurogenic locus notch homolog protein 3 (Homo sapiens) (UniProt Q9UM47). The assay can be described thus: small molecules binding NOTCH3 protein – biochemical, 635/667 nm fluorescence, primary screen (AID 1096). The conditions noted are these: small-molecule microarray, 635 nm fluorescence, higher = more signal.
Sequence of Neurogenic locus notch homolog protein 3 (Homo sapiens) (Q9UM47 whole entry, looked up): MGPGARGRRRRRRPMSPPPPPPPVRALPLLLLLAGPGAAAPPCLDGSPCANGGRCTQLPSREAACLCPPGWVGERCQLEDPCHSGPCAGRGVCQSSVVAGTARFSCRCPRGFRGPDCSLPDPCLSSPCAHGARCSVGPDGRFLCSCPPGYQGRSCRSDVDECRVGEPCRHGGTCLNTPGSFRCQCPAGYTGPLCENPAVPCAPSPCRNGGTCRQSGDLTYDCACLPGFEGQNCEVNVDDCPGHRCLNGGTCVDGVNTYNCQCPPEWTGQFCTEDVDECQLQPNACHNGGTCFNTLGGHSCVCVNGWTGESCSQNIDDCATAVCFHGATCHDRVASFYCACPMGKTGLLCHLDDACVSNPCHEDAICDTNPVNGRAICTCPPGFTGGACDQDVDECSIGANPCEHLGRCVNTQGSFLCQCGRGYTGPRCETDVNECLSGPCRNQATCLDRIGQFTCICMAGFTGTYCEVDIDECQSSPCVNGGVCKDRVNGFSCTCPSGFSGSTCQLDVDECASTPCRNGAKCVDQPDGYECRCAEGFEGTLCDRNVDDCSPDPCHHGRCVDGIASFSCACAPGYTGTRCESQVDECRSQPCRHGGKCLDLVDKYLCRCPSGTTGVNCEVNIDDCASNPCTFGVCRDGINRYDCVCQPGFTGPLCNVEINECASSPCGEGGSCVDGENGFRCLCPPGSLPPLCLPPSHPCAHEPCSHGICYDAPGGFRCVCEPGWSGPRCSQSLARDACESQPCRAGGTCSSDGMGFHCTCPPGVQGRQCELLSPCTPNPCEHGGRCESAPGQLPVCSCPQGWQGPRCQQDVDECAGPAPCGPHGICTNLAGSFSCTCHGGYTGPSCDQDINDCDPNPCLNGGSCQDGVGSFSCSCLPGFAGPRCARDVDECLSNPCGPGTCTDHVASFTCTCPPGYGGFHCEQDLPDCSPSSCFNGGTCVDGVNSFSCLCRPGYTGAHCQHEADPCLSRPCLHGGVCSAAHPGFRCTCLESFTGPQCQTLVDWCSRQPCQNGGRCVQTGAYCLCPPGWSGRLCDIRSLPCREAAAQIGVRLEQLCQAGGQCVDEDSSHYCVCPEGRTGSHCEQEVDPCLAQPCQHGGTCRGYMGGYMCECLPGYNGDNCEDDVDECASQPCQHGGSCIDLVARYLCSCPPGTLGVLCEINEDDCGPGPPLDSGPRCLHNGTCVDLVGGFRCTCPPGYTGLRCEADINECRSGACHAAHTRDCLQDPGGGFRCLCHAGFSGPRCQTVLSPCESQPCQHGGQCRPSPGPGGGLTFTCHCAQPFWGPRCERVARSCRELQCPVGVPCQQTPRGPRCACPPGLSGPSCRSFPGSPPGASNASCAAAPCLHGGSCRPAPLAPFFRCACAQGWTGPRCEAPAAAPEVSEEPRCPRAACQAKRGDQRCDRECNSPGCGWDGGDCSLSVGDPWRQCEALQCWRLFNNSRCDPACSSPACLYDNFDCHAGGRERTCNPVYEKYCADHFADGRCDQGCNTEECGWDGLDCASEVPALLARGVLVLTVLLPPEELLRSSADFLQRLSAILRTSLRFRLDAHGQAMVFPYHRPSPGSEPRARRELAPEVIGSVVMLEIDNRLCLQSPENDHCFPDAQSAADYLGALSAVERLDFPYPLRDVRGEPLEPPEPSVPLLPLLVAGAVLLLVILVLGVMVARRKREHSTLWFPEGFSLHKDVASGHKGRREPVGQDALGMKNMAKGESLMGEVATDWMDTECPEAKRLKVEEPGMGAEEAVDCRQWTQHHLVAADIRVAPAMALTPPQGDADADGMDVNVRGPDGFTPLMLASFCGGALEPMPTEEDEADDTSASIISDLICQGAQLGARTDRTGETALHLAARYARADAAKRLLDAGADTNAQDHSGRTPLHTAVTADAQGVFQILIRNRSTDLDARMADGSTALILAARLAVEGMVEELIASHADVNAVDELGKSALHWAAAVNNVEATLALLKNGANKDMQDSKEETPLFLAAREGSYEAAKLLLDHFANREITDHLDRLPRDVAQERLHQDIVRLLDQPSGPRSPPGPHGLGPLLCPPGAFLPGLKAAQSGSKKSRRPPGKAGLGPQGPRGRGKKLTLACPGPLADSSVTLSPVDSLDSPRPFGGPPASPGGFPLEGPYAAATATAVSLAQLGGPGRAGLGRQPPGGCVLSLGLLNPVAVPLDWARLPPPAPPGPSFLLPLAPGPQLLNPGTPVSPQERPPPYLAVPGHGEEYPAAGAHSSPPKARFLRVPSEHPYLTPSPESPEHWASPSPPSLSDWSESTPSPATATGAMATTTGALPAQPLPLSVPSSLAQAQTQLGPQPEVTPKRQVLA
The nature of assay [20]: probe aEGFR binding to arrayed compounds – biochemical, biotinylated probe, 635/667 nm fluorescence, primary screen (AID 1097).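 Also: probe is a biotinylated anti-EGFR antibody binding compounds printed on slides; score combines fluorescence near 667 nm and signal to noise of each spot.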 Conditions: small-molecule microarray, higher = more signal.

On to `C=CC[C@]1(C(=O)N(C)C)COC(c2ccc(OCCCO)cc2)=N1`, for which the composite z-score in assay [1] was 1.11; in assay [2], 2.23; in [3], 0.23; in [4], 0.744; in [5] it was 0.221; in assay [6], 1.83. In addition, the composite z-score is 1.42 in assay [7]; 0.459 in assay [9]; 0.0373 in [10]; 1.36 in assay [11]; 2.75 in assay [15]; 0.804 in assay [17]. In addition, the composite z-score was -0.39 in assay [18], -0.338 in assay [19] and 0.367 in assay [20]. Moreover, the z-score in [8] was 0.233 (inactive); in [12], 0.0794 (inactive); in [13] it was -2.04 (inactive); in assay [14] it was -0.95 (inactive); in [16], -1.46 (inactive).

With `C#CCN(C/C=C/c1ccccc1)[C@H](CO[Si](C)(C)C(C)(C)C)c1ccccc1`, the composite z-score is -0.0528 in assay [1]; -0.0566 in [2]; -0.0815 in assay [3]; -0.284 in assay [4]; -1.14 in assay [5]; -0.267 in assay [6]. Further, the composite z-score in [7] was -0.497; in [9], -0.363; in [10], -0.0994; in assay [11], 0.21; in [15], 0.433; in [17], -0.264. Besides, the figures for the composite z-score in [18], in assay [19] and in assay [20] were -0.0154, -0.091 and -0.21, respectively. The z-score is -1.27 (inactive) in [8]; 0.253 (inactive) in assay [12]; -0.121 (inactive) in assay [13]; 0.0066 (inactive) in assay [14]; -0.347 (inactive) in assay [16].

In the case of `CCCCC(=C=CC[C@@H](O)c1ccc(OCCO)cc1)C[C@@H](O)c1ccccn1`, the composite z-score in [1] is -0.0136; in assay [2] it was 1.23; in [3], -0.0473; in assay [4], 0.314; in assay [5], 0.0751; in [6], 0.0517. Moreover, the composite z-score in assay [7] is 1.15; in assay [9] it was 0.111; in assay [10], 0.16; in assay [11] it was 1.02; in [15], 1.18; in assay [17], -0.0825. The results for the composite z-score in assay [18], in [19] and in [20] were 0.888, 0.409 and -0.0787, respectively. For the same compound, the z-score was -0.838 (inactive) in assay [8]; -0.374 (inactive) in assay [12]; -1.07 (inactive) in assay [13]; -0.689 (inactive) in assay [14]; 0.774 (inactive) in assay [16].

As to `COCCOC(=O)N1C(=O)[C@@]2(c3cc(C#CC4=CCCCC4)ccc31)[C@H](C(=O)N1CCN(c3ncccn3)CC1)[C@H]1C(=O)O[C@H](c3ccccc3)[C@H](c3ccccc3)N1[C@@H]2c1ccccc1OCCO`, the composite z-score in assay [1] was -0.285; in [2] it was 0.943; in assay [3], 0.0346; in assay [4], 0.616; in assay [5] it was 0.793; in [6] it was 0.591. For the same compound, the composite z-score in assay [7] is 1.15; in [9], 0.636; in assay [10] it was -0.0237; in [11], 1.53; in [15], 2.75; in assay [17], -0.0687. The figures for the composite z-score in [18], in assay [19] and in [20] were 1.14, 1.04 and -0.0749, respectively. Further, the z-score in assay [8] is 1.45 (inactive); in assay [12], 1.3 (inactive); in assay [13], 0.683 (inactive); in [14], 4.42 (inactive); in assay [16], 1.96 (inactive).

On to `C=CCNC(=O)[C@H]1[C@@H]2C(=O)O[C@@H](c3ccccc3)[C@@H](c3ccccc3)N2[C@@H](c2ccc(O)cc2)[C@]12C(=O)Nc1ccc(C#CC3=CCCCC3)cc12`, for which the composite z-score in assay [1] was -0.713; in assay [2], 2.01; in assay [3], -0.0449; in assay [4], 0.447; in assay [5], 0.706; in assay [6], 0.0212. The composite z-score in assay [7] is 1.18; in assay [9], -0.166; in assay [10] it was 0.199; in assay [11] it was 1.42; in [15], 1.54; in [17], 0.384. Besides, the composite z-score is 1 in assay [18], 0.758 in [19] and -0.17 in assay [20]. For the same compound, the z-score in [8] was -0.195 (inactive); in [12], 1.51 (inactive); in assay [13] it was 0.614 (inactive); in [14], 1.98 (inactive); in [16] it was -0.197 (inactive).
